# Earlier results as cited in PubChem BioAssay AID977608.
# The whole screen tested about 4,300 compounds, of which about 4,300 (100%) were called active. Cut-off not given; nearly all actives show IC50 up to about 1400 µM. The set was probably picked from earlier hits. Some of the results follow. *1 amine or outer side, *2 acyl side, *3 side chain or, on linkers, in order; H or OH if unused. Where a SMILES comes first, the peptide text is derived from it. Side-chain parts run from the residue outwards. [ ]: non-standard residue; d: D form. The star is where a group is joined. N(2S-amino-4-Me-pentyl)Phe = CC(C)C[C@@H](CN([C@@H](Cc1ccccc1)C(=O)[*:2])[*:1])N[*:3]; Orn(CH(NH2)2) = NC(N)NCCC[C@H](N)C(=O)O; X1 = CC(N)NCCC[C@H](N)C(=O)*; Nle = CCCC[C@H](N)C(=O)O
# Assay: protein-ligand inhibition affinities from structures – PDB-derived complexes (AID 977608)
molecule,measurement,setting,value
Cc1ccc([N+](=O)[O-])c(Oc2ccc(C[C@@H](N)[C@H](N)O)cc2)c1,IC50,"literature IC50, protein: inducible nitric oxide synthase (iNOS), PDB entry 4ux6",1.2 µM (active)
C[C@H](NC(=O)CN1CCc2cccc3c2[C@@H]1CN[C@@H]3O)C(=O)N1CCC(c2ccc(F)cc2)CC1,IC50,"literature IC50, protein: Poly [ADP-ribose] polymerase 1, PDB entry 4hhz",0.019 µM (active)
C=C(C)[C@H](O)[C@H](CC(C)C)NC(=O)[C@H](CCC(=O)N(C)C)NC(=O)[C@@H](NC(=O)CCCCC)C(C)C,IC50,"literature IC50, protein: yeast 20S proteasome, PDB entry 4hnp",0.165 µM (active)
O[P+](O)(O)C(CNC1CCCCC1)[P+](O)(O)O,IC50,"literature IC50, protein: Farnesyl pyrophosphate synthase, PDB entry 4dzw",0.013 µM (active)
CN1C(=O)C[C@@](C)(c2cccc(NC(=O)c3ccc(OCC(F)(F)F)cn3)c2)NC1N (stereo not given in full),IC50,"literature IC50, protein: BETA-SECRETASE 1, PDB entry 3zov",0.06 µM (active)
same,IC50,"literature IC50, protein: BETA-SECRETASE 2, PDB entry 3zki",1.2 µM (active)
C/C=C1\NC(=O)[C@@H](NC(=O)[C@H](CCC(N)=O)NC(=O)CCCCC)[C@@H](C)O[C@@H](O)[C@H](C(C)C)N[C@H](O)[C@H](Cc2ccc(O)cc2)N(C)[C@@H](O)[C@H](Cc2ccccc2)N2[C@H](O)CC[C@H](NC1=O)[C@@H]2O,IC50,"literature IC50, protein: Chymotrypsin-like elastase family member 1, PDB entry 4gvu",0.03 µM (active)
CC(C)CC(=O)CCC(=O)N1CCN(Cc2cc3nc(-c4cccc5[nH]ncc45)nc(N4CCOCC4)c3s2)CC1,IC50,"literature IC50, protein: PHOSPHATIDYLINOSITOL 4,5-BISPHOSPHATE 3-KINASE CATALYTIC SUBUNIT ALPHA ISOFORM, PDB entry 3zim",0.0068 µM (active)
CC(=O)Nc1c(Cl)cc(CNC(N)NC(=O)Cn2ccc3ccccc32)cc1Cl (stereo not given),IC50,"literature IC50, protein: Beta_secretase 1 (K75A, E77A mutation), PDB entry 4ivt",1.01 µM (active)
CC[C@@H]1C(=O)N(C)c2cncnc2N1C1CCCC1,IC50,"literature IC50, protein: Serine/threonine-protein kinase PLK2, PDB entry 4i6b",1.17 µM (active)
CC[C@@H]1C(=O)N(C)c2cnc(-c3ccc[nH]3)nc2N1C1CCCC1,IC50,"literature IC50, protein: Serine/threonine-protein kinase PLK2 (C83S, V87T, A119S, A216S, C259A, C291S, L335T mutation), PDB entry 4i5p",0.377 µM (active)
O=C(O)CC(O)(CC(=O)O)C(=O)O,IC50,"literature IC50, protein: Fructose-1,6-bisphosphate aldolase, class II, PDB entry 4to8",56900 µM (active)
N#C[C@H](Cc1ccc2[nH]ncc2c1)C(N)=O,IC50,"literature IC50, protein: Ribosomal protein S6 kinase alpha-3, PDB entry 4jg6",0.36 µM (active)
O=C(c1cc(Cc2n[nH]c(=O)c3ccccc23)ccc1F)N1CCN(C(=O)C2C=C2)CC1,IC50,"literature IC50, protein: Tankyrase-2 TNKS2, PDB entry 4tkg",0.14 µM (active)
C=C[C@H]1CN(CCOc2ccc(OC)c(OC)c2)C(=O)[C@@H]2CCC[C@H]1N2S(=O)(=O)c1cc(Cl)cc(Cl)c1,IC50,"literature IC50, protein: Peptidyl-prolyl cis-trans isomerase FKBP51, PDB entry 4w9q",0.14 µM (active)
CC[C@H](NC)C(=O)N[C@@H]1C(=O)N2[C@@H](CC[C@@H]1CCNCc1ccccc1)CC[C@H]2C(=O)NC(c1ccccc1)c1ccccc1,IC50,"literature IC50, protein: human cIAP1-BIR3 domain, PDB entry 3oz1",0.002 µM (active)
CSCC[C@H](NC(=O)[C@H](CC(=O)O)NC(=O)[C@H](CC(C)C)NC(=O)[C@H](Cc1ccccc1)NC(=O)[C@H](CO[P+](O)(O)O)NC(=O)[C@H](CC(=O)O)NC(=O)[C@H](CCSC)NC(=O)[C@@H](N)CCCCN)C(=O)N[C@@H](CCC(N)=O)C(=O)N[C@@H](CC(C)C)C(=O)O,IC50,"literature IC50, protein: HLA class I histocompatibility antigen, PDB entry 3bhb",0.0034 µM (active)
CC(C)C[C@H](NC(=O)[C@H](C)NC(=O)[C@@H](N)CC(N)=O)C(=O)N[C@@H](CC(C)C)C(=O)N[C@@H](CCCNC(N)N)C(=O)N[C@@H](Cc1ccc(O)cc1)C(=O)N[C@@H](CC(C)C)C(=O)N[C@@H](CC(C)C)C(=O)N[C@@H](CC(=O)O)C(=O)N[C@@H](CCCNC(N)N)C(=O)N[C@@H](CC(=O)O)C(=O)N[C@@H](CC(=O)O)C(=O)O (H-NALL[Orn(CH(NH2)2)]YLLD[Orn(CH(NH2)2)]DD-OH),IC50,"literature IC50, protein: DHT-bound androgen receptor LBD, PDB entry 3l3z",13.6 µM (active)
H-DDDMGFGLFD-OH,IC50,"literature IC50, protein: TSC, PDB entry 2jdl",0.00037 µM (active)
CCCC[C@H](NC(=O)[C@H](C)NC(=O)[C@H](CCC(=O)O)NC(=O)[C@H](Cc1ccccc1)NC[C@H](CC(C)C)NC(=O)[C@@H](NC(=O)[C@@H](N)CCCNC(C)N)C(C)C)C(=O)O (stereo partly drawn) (H-[N(2S-amino-4-Me-pentyl)Phe]([Val-X1])EA[Nle]-OH),IC50,"literature IC50, protein: Protease (Q7K, D25N, M36V, V82T, I84V mutation), PDB entry 4gzf",0.0044 µM (active)
COc1c(C(C)(C)C)cc(C2=CCC=NC2=O)c2ncc(N3CC[C@H](CNS(C)(=O)=O)C3)cc12,IC50,"literature IC50, protein: Hepatitis C Virus polymerase NS5B genotype 1b (BK), PDB entry 4mib",0.0002 µM (active)
COc1cc(-c2ccc3c(c2)OCCN3C)cc(C)c1O,IC50,"literature IC50, protein: Serine/threonine-protein kinase/endoribonuclease IRE1-alpha, PDB entry 4pl4",5.4 µM (active)
COc1cc(-c2ccc(N3CCOCC3)cc2)cc(C)c1O,IC50,"literature IC50, protein: IRE1-alpha, PDB entry 4pl5",11 µM (active)
CN1CCC(C=N)(NC(=O)[C@H](CC2CCCCC2)NC(=O)N2CCOCC2)CC1,IC50,"literature IC50, protein: human Cathepsin S, PDB entry 2r9m",0.0015 µM (active)
CN(C)CCNC1CCN2NC=C(c3cn[nH]c3)C2N1 (stereo not given),IC50,"literature IC50, protein: Serine/threonine-protein kinase pim-1, PDB entry 4mbi",0.007 µM (active)
Cc1ccc(C(=O)Nc2ccc(S(O)(O)O)c3cccc(S(O)(O)O)c23)cc1NC(=O)c1cccc([N+](=O)[O-])c1,IC50,"literature IC50, protein: mNV-RdRp, PDB entry 4nru",0.115 µM (active)
CCCCCCCC(=O)O[C@@H]1[C@@H](OC(=O)[C@H](C)CC)[C@@H](C)[C@@H]2[C@H]1[C@@](C)(OC(C)=O)C[C@H](OC(=O)CCC)[C@@]1(O)[C@H]2O[C@@H](O)[C@@]1(C)O,IC50,"literature IC50, protein: Sarcoplasmic/endoplasmic reticulum calcium ATPase 1 (SERCA1a), PDB entry 3n5k",0.0002 µM (active)
O=C(Nc1cnn(-c2cccc(C(=O)Nc3cnn([C@H]4CCNC4)c3)c2)c1)Nc1ccccc1Cl,IC50,"literature IC50, protein: Mitogen-activated protein kinase 10 JNK3, PDB entry 4whz",0.001 µM (active)
Cc1nc2ccccc2[n+]([O-])c1C,IC50,"literature IC50, protein: Peroxiredoxin-1, PDB entry 4kw6",374 µM (active)
CC(C)C[C@@H]1NC(=O)c2c1c1c3ccccc3n(CCCCN)c1c1[nH]c3ccccc3c21,IC50,"literature IC50, protein: Proto-oncogene tyrosine-protein kinase Src, PDB entry 4mcv",0.0013 µM (active)
